# According to PubChem BioAssay (Tox21):
# Values without a mark were called inactive. Inconclusive results are not listed. Where a call stands in place of a potency, no number is given. The source made the active and inactive calls. Unless noted, the call rests on the fitted dose curve; in most records, active means well fitted curve in the direction sought with a large enough effect in the repeat runs; inconclusive means weak or mixed curves; inactive means no such curve, though single readings can be large; an effect the other way counts as inactive or inconclusive.
# Columns and labels:
# [1] = qHTS assay to identify small molecule agonists of the hypoxia (HIF-1) signaling pathway (AID 1224846; active means well fitted activation curve with a large enough effect in the signal ratio in the repeat runs, not every such curve was filed as active; the % refers to the signal ratio)
# In short: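 Compounds from the Tox21 10K library, dissolved in DMSO, are tested for induction of a hypoxia response element–controlled beta-lactamase reporter in ME-180 cells. Exposure lasts 17 hrs at 37C after a 5 hr settling period, followed by CCF4-AM FRET substrate.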
# [2] = qHTS assay to identify small molecule agonists of H2AX - cell viability counter screen (AID 1224847; calls by dose curve; further: nearly all actives have a fitted effect of over 30% in size; further: potency means the concentration at half of the fitted maximal effect)
# In short: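 Viability of CHO-K1 (wild type) cells after 3 hr compound exposure was measured by CellTiter-Glo luminescence.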
# [3] = qHTS assay to identify small molecule antagonists of the estrogen related receptor (ERR) signaling pathway from Tox21 library (AID 1224848); further: nearly all actives have a fitted effect of over 50% in size; further: potency means the concentration at half of the fitted maximal effect
# In short: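 Compounds dissolved in DMSO are pin-transferred onto ERR reporter cells (2,000 per well) that have settled for 6 h at 37 C. Plates then incubate 18 h at 37 C before ONE-Glo luciferase reagent and a luminescence read 30 min later.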
# [4] = qHTS assay to identify small molecule agonists of the estrogen related receptor (ERR) signaling pathway from Tox21 library (AID 1224849; calls by dose curve; further: nearly all actives have a fitted effect of over 15% in size); details: ERR reporter cell line, ONE-Glo luciferase, 18 h; at 92.4 µM (top of the series) unless noted
# In short: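 Cells carrying the ERR reporter were plated and allowed to settle for 6 h, exposed to library compounds for 18 h at 37 C, then lysed with ONE-Glo and luminescence measured.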
# [5] = qHTS RealTime-Glo MT Cell Viability Assay in HepG2 cells - 24 hour (AID 1224867); further: nearly all actives have a fitted effect of over 50% in size
# In short: (§1)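 qHTS, HepG2, 600 cells/well, RealTime-Glo (NanoLuc + prosubstrate) added with cells; 5 h preincubation; DMSO compound addition; 37 C; luminescence at 0/8/16/24/32/40 h.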
# [6] = qHTS RealTime-Glo MT Cell Viability Assay in HEK293 cells - 32 hour (AID 1224868); further: nearly all actives have a fitted effect of over 50% in size; further: potency means the concentration at half of the fitted maximal effect
# In short: (§2)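 Assay medium contained NanoLuc luciferase plus cell-permeant prosubstrate, added with HEK293 cells at 600 cells/well. After 5 h at 37 C/5% CO2 compounds were added; plates stayed at 37 C for 40 h with serial luminescence reads.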
# [7] = A CellTox Green Cytotoxicity Assay to monitor cytotoxicity in HEK293 cells - 0 hour (AID 1224869); further: nearly all actives have a fitted effect of over 50% in size
# In short: (§3)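 Cells (HEK293, 600/well) and dye reagent are dispensed together. After 5 h at 37 C, 23 nL compound is pinned in. Plates stay at 37 C for 40 h with fluorescence read at 0h, 8h, 16h, 24h, 32h and 40h.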
# [8] = qHTS RealTime-Glo MT Cell Viability Assay in HepG2 cells - 40 hour (AID 1224870); further: nearly all actives have a fitted effect of over 50% in size
# In short: (§4)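 HepG2 cells (600/well) mixed with RealTime-Glo MT reagent, settled 5 h at 37 C/5% CO2 before compound addition. Nonlytic NanoLuc luminescence from viable-cell prosubstrate reduction read repeatedly during 40 h treatment at 37 C.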
# [9] = A CellTox Green Cytotoxicity Assay to monitor cytotoxicity in HEK293 cells - 40 hour (AID 1224871); further: nearly all actives have a fitted effect of over 45% in size
# In short: as §3
# [10] = qHTS RealTime-Glo MT Cell Viability Assay in HEK293 cells - 16 hour (AID 1224872); further: nearly all actives have a fitted effect of over 50% in size; further: potency means the concentration at half of the fitted maximal effect
# In short: as §2
# [11] = qHTS RealTime-Glo MT Cell Viability Assay in HepG2 cells - 8 hour (AID 1224873); further: nearly all actives have a fitted effect of over 55% in size
# In short: as §4
# [12] = qHTS RealTime-Glo MT Cell Viability Assay in HEK293 cells - 40 hour (AID 1224874); details: RealTime-Glo luminescence; max response: stronger effect = lower value; further: nearly all actives have a fitted effect of over 50% in size; further: potency means the concentration at half of the fitted maximal effect
# In short: (§5)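 Real-time viability in HEK293: signal arises when living cells convert a prosubstrate for NanoLuc in the medium, so luminescence tracks viable cell number. Compound (23 nL, DMSO) added 5 h post-seeding; kinetic reads at 0–40 h, 37 C.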
# [13] = A CellTox Green Cytotoxicity Assay to monitor cytotoxicity in HEK293 cells - 24 hour (AID 1224875); further: nearly all actives have a fitted effect of over 45% in size
# In short: as §3
# [14] = A CellTox Green Cytotoxicity Assay to monitor cytotoxicity in HepG2 cells - 16 hour (AID 1224876); further: nearly all actives have a fitted effect of over 45% in size
# In short: (§6)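 Cells and non-lytic dye reagent are dispensed together (600 HepG2 cells/well) and incubated 5 h before DMSO compound transfer. Kinetic fluorescence is then recorded in the same wells during 40 h at 37 C.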
# [15] = A CellTox Green Cytotoxicity Assay to monitor cytotoxicity in HepG2 cells - 24 hour (AID 1224878); further: nearly all actives have a fitted effect of over 45% in size
# In short: as §6
# [16] = A CellTox Green Cytotoxicity Assay to monitor cytotoxicity in HepG2 cells - 40 hour (AID 1224879); further: nearly all actives have a fitted effect of over 40% in size
# In short: as §6
# [17] = qHTS RealTime-Glo MT Cell Viability Assay in HEK293 cells - 0 hour (AID 1224880)
# In short: as §5
# [18] = A CellTox Green Cytotoxicity Assay to monitor cytotoxicity in HEK293 cells - 32 hour (AID 1224881); further: nearly all actives have a fitted effect of over 40% in size
# In short: as §3
# [19] = qHTS RealTime-Glo MT Cell Viability Assay in HepG2 cells - 32 hour (AID 1224877); further: nearly all actives have a fitted effect of over 55% in size
# In short: as §1
# [20] = A CellTox Green Cytotoxicity Assay to monitor cytotoxicity in HepG2 cells - 0 hour (AID 1224882); further: nearly all actives have a fitted effect of over 35% in size
# In short: as §6
structure (smiles),measurement,setting,value
COCC(=O)N(c1c(C)cccc1C)[C@H](C)C(=O)OC,outcome,[1],inactive
same,Potency,[2],inactive
same,Potency,[3],inactive
same,"activity change, positive = activation",[4],-2.81%
same,Potency,[5],inactive
same,Potency,[6],inactive
same,Potency,[7],inactive
same,Potency,[8],inactive
same,Potency,[9],inactive
same,Potency,[10],inactive
same,Potency,[11],inactive
same,max response,[12],-0.139%
same,Potency,[13],inactive
same,Potency,[14],inactive
same,Potency,[15],inactive
same,Potency,[16],inactive
same,Potency,[17],inactive
same,Potency,[18],inactive
CCCCOP(=O)(CCCC)OCCCC,outcome,[1],inactive
same,Potency,[2],inactive
same,Potency,[3],inactive
same,"activity change, positive = activation",[4],-2.44%
same,Potency,[5],inactive
same,Potency,[7],inactive
same,Potency,[8],inactive
same,Potency,[9],inactive
same,Potency,[11],inactive
same,Potency,[13],inactive
same,Potency,[14],inactive
same,Potency,[19],inactive
same,Potency,[15],inactive
same,Potency,[16],inactive
same,Potency,[17],inactive
same,Potency,[18],inactive
same,Potency,[20],inactive
C[C@]12Cc3nonc3C[C@@H]1CC[C@@H]1[C@@H]2CC[C@@]2(C)[C@H]1CC[C@]2(C)O,outcome,[1],inactive
same,Potency,[2],49.2 µM (active)
same,Potency,[3],13.3 µM (active)
same,"activity change, positive = activation",[4],-58.3% [at 42.5 µM]
same,Potency,[5],inactive
same,Potency,[6],21.3 µM (active)
same,Potency,[7],inactive
same,Potency,[8],inactive
same,Potency,[10],19 µM (active)
same,Potency,[11],inactive
same,Potency,[12],19 µM (active)
same,Potency,[13],inactive
same,Potency,[14],inactive
same,Potency,[19],inactive
same,Potency,[15],inactive
same,Potency,[16],inactive
same,Potency,[17],inactive
same,Potency,[18],inactive
same,Potency,[20],inactive
CCSC(C)CC1CC(=O)C(/C(CC)=N/OC/C=C/Cl)=C(O)C1 (stereo unspecified),outcome,[1],inactive
same,Potency,[2],inactive
same,Potency,[3],inactive
same,"activity change, positive = activation",[4],-10.8% [at 42.5 µM]
same,Potency,[5],inactive
same,Potency,[6],inactive
same,Potency,[7],inactive
same,Potency,[8],inactive
same,Potency,[9],inactive
same,Potency,[10],inactive
same,Potency,[11],inactive
same,max response,[12],0.0447%
same,Potency,[13],inactive
same,Potency,[14],inactive
same,Potency,[15],inactive
same,Potency,[16],inactive
same,Potency,[17],inactive
same,Potency,[18],inactive
CC(C)CC(C)N (stereo unspecified),outcome,[1],inactive
same,Potency,[2],inactive
same,Potency,[3],inactive
same,"activity change, positive = activation",[4],0.671%
same,Potency,[5],inactive
same,Potency,[6],inactive
same,Potency,[7],inactive
same,Potency,[8],inactive
same,Potency,[9],inactive
same,Potency,[10],inactive
same,Potency,[11],inactive
same,max response,[12],4.09%
same,Potency,[13],inactive
same,Potency,[14],inactive
same,Potency,[15],inactive
same,Potency,[16],inactive
same,Potency,[17],inactive
same,Potency,[18],inactive
C=CC(=O)N(C)C,outcome,[1],inactive
same,Potency,[2],inactive
same,Potency,[3],inactive
same,"activity change, positive = activation",[4],-4.19%
same,Potency,[5],inactive
same,Potency,[6],inactive
same,Potency,[7],inactive
same,Potency,[10],inactive
same,Potency,[11],inactive
same,max response,[12],-0.539%
same,Potency,[13],inactive
same,Potency,[14],inactive
same,Potency,[15],inactive
same,Potency,[16],inactive
same,Potency,[17],inactive
same,Potency,[18],inactive
BrC(Br)Br,outcome,[1],inactive
same,Potency,[2],inactive
same,Potency,[3],inactive
same,"activity change, positive = activation",[4],0.336%
same,Potency,[5],inactive
same,Potency,[6],inactive
same,Potency,[7],inactive
same,Potency,[8],inactive
same,Potency,[9],inactive
same,Potency,[10],inactive
same,Potency,[11],inactive
same,max response,[12],17.3%
same,Potency,[13],inactive
same,Potency,[14],inactive
same,Potency,[19],inactive
same,Potency,[15],inactive
same,Potency,[16],inactive
same,Potency,[17],inactive
same,Potency,[18],inactive
same,Potency,[20],inactive
